CASP6 VEID inh: blocks human caspase-6 cleavage activity; purified caspase-6, Z-VEID-R110 cleavage fluorescence; inhibition, % at 12.5 µM; 350,000 tested, 0.53% active; AID 686996;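 active means mean inhibition across replicates at least about 35%, with every replicate also reaching that limit, limit read from the data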
Glyco luc inh: N-linked glycosylation inhibition | 360,000 tested, 0.23% active | D54 ERlucT glycosylation luciferase reporter, 24 h; percent of 100 nM tunicamycin response | reporter increase, % at 12.5 µM | AID 588692;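 active means mean luciferase reporter signal, scaled so untreated is 0 and the glycosylation-blocking control 100, at or above a set limit in every replicate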;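 further: luciferase carries N-glycosylation sites so blocking glycosylation raises the light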
NSD2 inh: blocks human histone methyltransferase NSD2; O96028; NSD2 peptide methylation, AlphaScreen, 120 min; inhibition, % at 12.5 µM; 310,000 tested, 0.54% active; AID 743445; in the data active means inhibition above about 50%
CDK5 p35 inh: inhibitors of human CDK5/p35 kinase. AID 488839. Recombinant CDK5/p35, ADP-Glo luminescence, 60 min. inhibition, % at 10 µM. 330,000 tested, 0.01% active. Q00535+Q15078;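 active means highest replicate inhibition of at least 50% and at least 75% of replicates reaching 50%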
Mot1-301 SUMO: inhibitors of SUMOylation pathway: yeast Mot1-301 growth rescue. S. cerevisiae Mot1-301 growth rescue, ATP luminescence, 38.5C; percent above DMSO median, 100 means doubled. growth rescue, % at 18.8 µM. 320,000 tested, 1% active;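 active means every valid replicate shows activation above 250% relative to neutral control wells; inactive means the rest, any valid replicate at or below 250%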
ALR inh: inhibitors of human sulfhydryl oxidase ALR | P55789 | purified ALR, DTT oxidation, H2O2 HRP-luminol luminescence | inhibition, % (test concentration not listed) | 290,000 tested, 3.8% active | AID 485317;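 active means mean replicate inhibition above about 79%, with every replicate also reaching it, limit read from the data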
Of the large screens only hits and unclear results are named; the others gave an inactive call. A selection: hits, their analogues and other compounds. The true share with any hit is near 3.9%.

COC(=O)c1ccc(NC(=S)NNC(=O)c2ccccc2)cc1	ALR inh 92
CCOC(=O)C1=C(C)NC(=O)C1CC(=O)Nc1ccccc1 (centres undefined)	ALR inh 96 (no result: CASP6 VEID inh, Glyco luc inh, NSD2 inh, CDK5 p35 inh)
CN1c2ccsc2/C(=N/Nc2ccccc2)CS1(=O)=O	ALR inh 98.9
COc1cc(/C=N/N=C2/NC(=O)C(c3ccccc3)S2)ccc1O (centres undefined)	ALR inh 99 (no result: CASP6 VEID inh)
Cc1cc2n(n1)C(c1ccccc1)Nc1ccccc1-2 (centres undefined)	ALR inh 91
CN(C)S(=O)(=O)c1ccc(C(=O)Nc2nnc(SCC(=O)NCC3CCCO3)s2)cc1 (centres undefined)	ALR inh 94
COc1ccc(-c2csc(Nc3ccc(S(=O)(=O)Nc4cc(OC)nc(OC)n4)cc3)n2)cc1	none (no result: CASP6 VEID inh, NSD2 inh)
CCOc1ccc(-c2nc(CSCC(=O)NC3CCN(Cc4ccccc4)CC3)c(C)o2)cc1	none (no result: CDK5 p35 inh, Mot1-301 SUMO, ALR inh)
Cc1ccc(S(=O)(=O)N(C)C[C@H]2OCCCC[C@H](C)Oc3ccc(NS(=O)(=O)c4ccc(F)cc4)cc3C(=O)N([C@@H](C)CO)C[C@H]2C)cc1	none (no result: Glyco luc inh, NSD2 inh, CDK5 p35 inh, Mot1-301 SUMO, ALR inh)
Oc1ccccc1/C=N/N1CCCCC1	none
O=C(C[C@@H]1CC[C@H](NC(=O)Nc2ccc(C(F)(F)F)cc2)[C@@H](CO)O1)NCc1cc(F)cc(F)c1	none (no result: Glyco luc inh, NSD2 inh, CDK5 p35 inh, Mot1-301 SUMO, ALR inh)
Cc1ccc(-c2ccnc(=S)[nH]2)cc1	ALR inh 100
Cc1cccc(OCCCC(=O)Nc2ccc(N(C)C)cc2)c1	ALR inh 91.6
CN(C)N1C(=O)CC(NNC(=O)c2ccncc2)C1=O (centres undefined)	ALR inh 86 (no result: CASP6 VEID inh)
CC1CCC(C(C)C)C(OCC(O)C[N+]2(C)CCCCC2)C1 (centres undefined)	ALR inh 99
COCC(=O)N1CC[C@@H]2[C@H]1c1cc(-c3cccc(OC)c3)ccc1N(C)[C@@H]2CO	none (no result: Glyco luc inh, NSD2 inh, CDK5 p35 inh, Mot1-301 SUMO, ALR inh)
COc1ccccc1NC(=O)N[C@@H]1CC[C@@H](CCn2cc(-c3cccnc3)nn2)O[C@H]1CO	none (no result: Glyco luc inh, NSD2 inh, CDK5 p35 inh, Mot1-301 SUMO, ALR inh)
O=C(N/N=C/c1oc(O)c2ccccc12)c1ccccc1O	CASP6 VEID inh 37
COc1ccc(OC)c(N/C(=N/c2nc(C)cc(C)n2)NC(C)=O)c1	CASP6 VEID inh 53
O=C(Nc1ccccc1F)c1coc(=O)c(Br)c1	CASP6 VEID inh 74
O=C(NC(=S)Nc1ccc(O)cc1)c1cncc(Br)c1	ALR inh 99
CCOc1ccccc1C1N=C(c2ccc(OC)cc2)CC(c2ccccc2O)N1 (centres undefined)	ALR inh 96.2
O=C(CSCc1ccc([N+](=O)[O-])cc1)NN=C1CCCCCC1	ALR inh 88
O=C(O)c1cc(NN=Nc2cccc([N+](=O)[O-])c2)cc([N+](=O)[O-])c1	none (no result: NSD2 inh)
Oc1ccc(/C=N/N2CCCCC2)c(O)c1O	CASP6 VEID inh 39
O=C(O)c1cccc(S(=O)(=O)NNc2ccccc2C(F)(F)F)c1	CASP6 VEID inh 40
O=C(Nc1ccc2c(c1)OCO2)C1Cc2c(-c3ccc4c(c3)OCO4)ccnc2O1 (centres undefined)	CASP6 VEID inh 65 (no result: CDK5 p35 inh, Mot1-301 SUMO, ALR inh)
COc1ccc2cc(C)c3nnc(SCC(=O)Nc4nc(-c5ccc(F)cc5)cs4)n3c2c1	Glyco luc inh 38 (no result: CASP6 VEID inh)
COc1ccc(N2CCN(C(=O)c3ccc(CS(=O)c4cccc(C)c4)o3)CC2)cc1 (centres undefined)	ALR inh 99
COc1ccc(S(=O)(=O)N(C)C[C@H]2OCCCC[C@@H](C)Oc3ccc(NC(=O)Nc4ccc5c(c4)OCO5)cc3C(=O)N([C@@H](C)CO)C[C@H]2C)cc1	none (no result: Glyco luc inh, NSD2 inh, CDK5 p35 inh, Mot1-301 SUMO, ALR inh)
O=C(CSc1nc2[nH]ncc2c(=O)[nH]1)Nc1cccc(Cl)c1	none
Cc1ccc(C(=O)NCCc2nnc3ccc(SCC(=O)N4CCCCC4)nn23)cc1	ALR inh 89.3 (no result: Glyco luc inh)
CCCN1[C@@H]2Cn3c(ccc(C4=CCCC4)c3=O)[C@H]1[C@@H](C(=O)NCCOC)[C@@H]2CO	none (no result: Glyco luc inh, NSD2 inh, CDK5 p35 inh, Mot1-301 SUMO, ALR inh)
COCCN1CC(=O)N2C(c3cccc(OC)c3)c3[nH]c4ccccc4c3C[C@H]2C1=O (some centres undefined)	ALR inh 99
COc1cccc(C#Cc2ccc([C@@H]3[C@H](CO)N4C(=O)CN(C(=O)Cc5cccnc5)C[C@@H]34)cc2)c1	none (no result: Glyco luc inh, NSD2 inh, CDK5 p35 inh, Mot1-301 SUMO, ALR inh)
CC(C)NC(=O)N(C)C[C@H]1Oc2c(cccc2N(C)C)C(=O)N([C@@H](C)CO)C[C@H]1C	none (no result: Glyco luc inh, NSD2 inh, CDK5 p35 inh, Mot1-301 SUMO, ALR inh)
COCC(=O)N1CC(=O)N2[C@H](C1)[C@@H](c1ccc(C#CC3CCCCC3)cc1)[C@@H]2CO	none (no result: Glyco luc inh, NSD2 inh, CDK5 p35 inh, Mot1-301 SUMO, ALR inh)
Cc1nn(-c2ccccc2)c(-c2ccccc2[N+](=O)[O-])c1C(=O)O	Mot1-301 SUMO 294
C[C@H]1CN([C@@H](C)CO)C(=O)c2cc(NC(=O)NC3CCCCC3)ccc2O[C@H]1CN(C)Cc1ccc2c(c1)OCO2	none (no result: Glyco luc inh, NSD2 inh, CDK5 p35 inh, Mot1-301 SUMO, ALR inh)
O=C1CSC(c2cccnc2)N1c1ccc(Cl)cc1 (centres undefined)	ALR inh 99
CCOC(=O)N1CCC(NC(=O)CSCc2nc(-c3ccc(OCC)cc3)oc2C)CC1	ALR inh 99 (no result: CDK5 p35 inh)
O=C(NCC(c1cccnc1)N1CCN(c2ccc(F)cc2)CC1)OCc1ccccc1 (centres undefined)	none (no result: CASP6 VEID inh, Mot1-301 SUMO)
CCOc1ccc(-c2nc(CSCC(=O)NCc3ccco3)c(C)o2)cc1	ALR inh 98 (no result: CASP6 VEID inh)
CC(=O)c1cccc(NC(=O)CSc2ncc(C(=O)Nc3ccccc3)c(=O)n2C)c1	Glyco luc inh 30, ALR inh 99
O=C(c1cc(-c2ccco2)nc2ccccc12)N1CCN(Cc2ccccc2)CC1	none (no result: ALR inh)
Cc1ccc2nc(-c3ccc(NS(=O)(=O)c4c(C)n(C)c(=O)n(C)c4=O)cc3)sc2c1	Mot1-301 SUMO 323.5
O=C(Nc1ccccc1C(=O)O)c1cccc(S(=O)(=O)Nc2ccc(Br)cc2)c1	ALR inh 99
Cc1ccccc1NS(=O)(=O)c1cccc(C(=O)Nc2cccc(C(=O)O)c2)c1	none
Cc1ccc(S(=O)(=O)Nc2ccc3c(c2)C(=O)N([C@@H](C)CO)C[C@H](C)[C@@H](CN(C)C)OCCCC[C@H](C)O3)cc1	none (no result: Glyco luc inh, NSD2 inh, CDK5 p35 inh, Mot1-301 SUMO, ALR inh)
O=C(CNC(=O)c1ccc(Br)o1)Nc1ccc(N2CCCCCC2)cc1	none (no result: Mot1-301 SUMO, ALR inh)
O=C(O)c1ccc(-c2nc(-c3ccccc3)c(-c3cccs3)[nH]2)cc1	none
Cc1cc(=O)[nH]c(SCC(=O)Nc2nnc(SCc3ccccc3)s2)n1	none
O=C(Nc1ccc(F)cc1F)c1ccc(-n2cccn2)nc1	none (no result: NSD2 inh, Mot1-301 SUMO)
CCCC#Cc1ccc([C@@H]2[C@@H](CO)N3C(=O)CN(C(=O)c4ccncc4)C[C@H]23)cc1	none (no result: Glyco luc inh, NSD2 inh, CDK5 p35 inh, Mot1-301 SUMO, ALR inh)
O=C(CSc1nc(O)cc(=O)n1C1CCCC1)Nc1cccc(Cl)c1Cl	ALR inh 99
Cc1noc(C)c1NC(=O)Nc1ccc2c(c1)C(=O)N([C@@H](C)CO)C[C@H](C)[C@H](CN(C)C)OCCCC[C@H](C)O2	none (no result: Glyco luc inh, NSD2 inh, CDK5 p35 inh, Mot1-301 SUMO, ALR inh)

Screens: PubChem, Broad Institute
